These results are taken from paper PMC9574860, “Chemical Toolkit for PARK7: Potent, Selective, and High-Throughput” (Journal of Medicinal Chemistry, 2022).

Structures are written as SMILES. The whole screen tested about 7,900 compounds, of which about 400 (5.1%) showed an effect of 50% or more. The sample holds strong results, similar compounds and a random draw of the others, so the mix is not that of the screen.

Chain of Parkinson's disease protein 7 (PARK7/DJ1) (Q99497 whole entry, looked up, the tested form may be a part): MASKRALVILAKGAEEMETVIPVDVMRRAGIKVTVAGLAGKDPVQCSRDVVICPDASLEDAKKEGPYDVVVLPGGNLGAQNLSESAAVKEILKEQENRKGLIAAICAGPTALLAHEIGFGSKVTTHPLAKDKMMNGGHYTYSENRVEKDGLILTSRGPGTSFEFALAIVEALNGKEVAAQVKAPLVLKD

For the test, the target named is Parkinson's disease protein 7 (PARK7/DJ1) (human, UniProt Q99497). In words: primary screen, percent inhibition; read as competition with a fluorescent probe by fluorescence polarization; higher = more effect of the substance. The following applies: 100 µM. In a few lines:
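Covalent fragments at 100 μM final were incubated 2 h with 0.2 μM PARK7, then 20 nM probe JYQ-107 added for a further 2 h. Fluorescence polarization read at 480/520 nm; relative FP loss versus reference controls gave remaining enzyme activity.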
In the case of `CC1(C)OB(c2cccc(Cl)c2)OC1(C)C`, the Inhibition % amounted to -3.11%.
As for `O=C(CCl)Nc1cccnc1N1CCCC1`, the figure is 18.8%; as for `Cc1noc2ncc(S(=O)(=O)OCC(F)(F)F)cc12`, 18.2%.
Under `C=CC(=O)N1CCC(CC(=O)NC)CC1` stands 5.8%; under `Cc1cc(C(=O)CCl)c(C)n1C1CC1`, 65%.
For the compound `C#CC(=O)Nc1cc2ccccc2cc1C(=O)O`, the Inhibition % came out at 29.8%.
`CC(C#N)NS(=O)(=O)c1cccc(S(=O)(=O)F)c1` (stereo not shown): the Inhibition % came out at 102%.
On to `COC(C)c1cccc(NC(=O)c2cccnc2S)c1` (stereo not shown), for which the Inhibition % was determined as 4.97%.
Under `N#Cc1cccc(NC[C@H]2CCO[C@@H]2c2ccccc2)n1` stands 3%; under `CCCNC(=O)C(C#N)=Cc1oc(C)nc1C`, 19.4%; under `O=C(C=Cc1nccs1)N1CCc2ccccc21`, 14.3%.
As for `Cc1ncsc1C=C(C#N)C(=O)NCCc1ccccc1`, the Inhibition % was 6.72%.
As to `N#Cc1nc(C2CC2)oc1N1CCN(C(=O)C2CC2)CC1`, the Inhibition % worked out at 5.36%.
Take `CCN1CCN(c2oc(C3CC3)nc2C#N)CC1`: the Inhibition % is given as 1.62%.
Under `C=CC(=O)N(Cc1cccc(-c2cccnc2)c1)C1CC1` stands 12.4%; under `O=C(CCl)Nc1cccc(Br)c1`, 29.1%; under `C=CC(=O)Nc1nc2c(s1)COCC2`, 6.4%.
`CCOc1ccc(S(=O)(=O)n2nc(C)cc2C)cc1C`: the Inhibition % is recorded as 7.03%.
Consider `COc1cc(C(=O)O)ccc1S(=O)(=O)F`, for which the Inhibition % came to 31.2%.
Under `Cl.O=S(=O)(F)CCNc1ccc(F)cc1` stands 36.8%.
As for `CC(=O)NC(C)c1ccc(C(=O)CCl)cc1` (stereo not shown), the figure is 38.2%; as for `Cc1cc2[nH]ncc2cc1S(=O)(=O)F`, 97.4%; as for `Cc1nc(NS(=O)(=O)c2ccc(S(=O)(=O)F)cc2)no1`, 22.7%.
As for `COc1ccc(C(=O)NNC(=O)CCl)cc1`, the figure is -3.11%; as for `Fc1ccccc1OCC1CO1` (stereo not shown), 54.7%; as for `C=CC(=O)Nc1ccc2c(c1)CCC(C)(C)O2`, 6.26%.
Turning to `CSc1ccc(C(=O)CCl)cc1NC(C)=O`, the Inhibition % was 37.7%.
For `CC1CC1C(=O)N1CCOC(CS(=O)(=O)F)C1` (stereo not shown), the Inhibition % is 11.8%.
Consider `O=C(CCl)Nc1ccc(S(=O)(=O)N2CCOCC2)cc1`, for which the Inhibition % is 87.4%.
Turning to `O=C(O)Cc1ccc(S(=O)(=O)F)cc1`, the Inhibition % was 89.7%.
Regarding `C=CC(=O)N1CCC(c2nccn2C)C1` (stereo not shown), the Inhibition % was 5.02%.
For `C=CC(=O)N(C)CC(=O)Nc1csc(C)n1`, the Inhibition % came to 7.47%.
Consider `C=CC(=O)NCc1nnc2n1CCCC2C(F)(F)F` (stereo not shown), for which the Inhibition % is 8.99%.
Under `Cc1cc(C)nc(S)n1` stands 17.2%.
As for `Nc1ccc2nc(S)ccc2c1`, the figure is 67.6%; as for `O=C(NCc1ccc(Cl)cc1)n1ccnc1`, -1.68%.
Under `Cc1cc(C)nc(S(=O)(=O)F)n1` stands 55.9%; under `CCn1c(C)cc(C(=O)CCl)c1C`, 56%; under `C=CC(=O)N1CC(S(=O)(=O)c2ccccc2F)C1`, 5.39%.
Consider `O=C(Nc1ccccc1)NN(C(=O)CCl)c1ccccc1`, for which the Inhibition % came to 93.5%.
Consider `N#Cc1nnc(-c2ccccc2)s1`, for which the Inhibition % is reported as 11.8%.
Regarding `C=CC(=O)N1CCOC(c2ccc(C(F)(F)F)cc2)C1` (stereo not shown), the Inhibition % was found to be 1.86%.
Regarding `Cc1cc(NC(=O)CCl)no1`, the Inhibition % was determined as 3.42%.
In the case of `N#Cc1ccc(NC(=O)CCl)cc1Cl`, the Inhibition % is 29.1%.
Turning to `CC1(C)OB(c2cncc(F)c2)OC1(C)C`, the Inhibition % is 4.04%.
Under `CN(CC(=O)Nc1ncc(S(=O)(=O)F)s1)S(C)(=O)=O` stands 9.17%; under `Cc1cnc2ccccc2c1S(=O)(=O)F`, 95.2%; under `CCN(CC)C(=O)c1ccc(NC(=O)CCl)cc1`, 43.2%.
`O=C(O)c1ccnnc1S`: the Inhibition % is reported as 83.3%.
As for `O=C(CCl)NCC#Cc1cccc(C(F)(F)F)c1`, the Inhibition % was 6.88%.
For `Cc1ccc(CNC(=O)CCl)cc1`, the Inhibition % is on record as 1%.
Under `C=CC(=O)N(C)C1CCCc2cccnc21` (stereo not shown) stands 7.75%.
As for `CN1CCN(C(=O)CCl)CC1.Cl`, the figure is 1.98%; as for `O=C(CCl)c1cn(-c2ccc(F)cc2)nn1`, 5.02%; as for `C=CC(=O)N1CCCN(C(=O)c2ccco2)CC1`, 1.97%.
On to `CN(Cc1cc(Cl)cc(Cl)c1)C(=O)CCl`, for which the Inhibition % is on record as 32.4%.
As for `CC1(C)OB(c2cncc(NS(=O)(=O)c3ccccc3)c2)OC1(C)C`, the figure is 8.59%; as for `O=C(CCl)Nc1ccc(Br)cc1C(=O)O`, 46.1%; as for `FC(F)(F)c1ccc(S)nn1`, 25.5%.
With `O=C(CCl)c1ccc(O)cc1O`, the Inhibition % came to 81.9%.
For `O=C(CCl)c1ccc(Cl)s1`, the Inhibition % stood at 94.6%.
With `O=C(CCl)NN(c1ccccc1)c1ccccc1`, the Inhibition % is given as 10.3%.
For `Cc1ccc(CN(C)C(=O)Cn2cnc(C#N)n2)c(C)c1`, the Inhibition % came to 3.86%.
As for `CN(C(=O)CCl)C1CC1`, the figure is -0.367%; as for `CN(Cc1cnn(C)c1)C(=O)CCl.Cl`, 20.6%; as for `CC(=O)Nc1ccc(Sc2nccnc2C#N)cc1`, 18.2%.
As to `COc1cccc(NC(=O)CN(C)C(=O)CCl)c1`, the Inhibition % is given as 95.9%.
Regarding `Cc1cc(C(=O)CCl)c(C)[nH]1`, the Inhibition % is 98.2%.
Under `CN(C(=O)CCl)C(c1ccccc1)c1ccccc1` stands 6.29%.
As for `C=CC(=O)N1CCC(C)(N2CCOCC2)CC1`, the Inhibition % turned out to be 10%.
As for `CN(Cc1ccsc1)C(=O)CCl`, the figure is 37.6%; as for `Cc1cc(C)n(CCCNc2ccnc(C#N)c2)n1`, 3.45%; as for `Cn1c(S)nc2ccccc2c1=O`, 3.7%.
As for `C=CC(=O)N1CC(Cc2cccc(C)c2)C1`, the figure is 6.59%; as for `Cc1cc(C(=O)CCl)c(C)n1-c1ncn[nH]1`, 60%.
As for `CC(C)c1ccccc1OCC1CO1` (stereo not shown), the figure is -4.39%; as for `O=S(=O)(F)Cc1ccccc1Cl`, 7.95%.
In the case of `Cl.O=C(CCl)NCC(c1ccccc1Cl)N1CCCC1` (stereo not shown), the Inhibition % was 3.25%.
`CN(C)CCc1ccc(B(O)O)cc1.Cl`: the Inhibition % came out at 2.57%.
As to `Cc1cc(C(=O)CCl)c(C)n1C`, the Inhibition % was 72.1%.
Under `Cc1ccc(C)c(Sc2ccc(NC(=O)CCl)cc2)c1` stands 37%; under `NC(=O)c1ccccc1NC(=O)CCl`, 0.06%; under `O=C(CCl)Nc1ccc(N2CCCCC2)nc1`, 88.9%.
For the compound `CC(C)NC(=O)C(C#N)=Cc1ccccc1Cl`, the Inhibition % turned out to be 6.2%.
On to `Cc1cscc1NS(=O)(=O)c1cccc(S(=O)(=O)F)c1`, for which the Inhibition % amounted to 98.1%.
